Assay [1] is described as follows: ATG_TAL_CIS: Attagene CIS-FACTORIAL HepG2 Assay for human TAL Basal Promoter (AID 2282966).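 Further: background control endpoint measuring basal TAL promoter reporter mRNA not a specific factor.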 The settings on record: HepG2 Attagene cis-factorial TAL promoter reporter; actives raise or lower the signal. In a few lines:
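HepG2 cells were transiently transfected with promoter-driven multiplexed reporter units and dosed for 24 h. Reporter mRNA was measured by RT-PCR with capillary electrophoresis fluorescence; bidirectional fits used DMSO as baseline, serving as a background control.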

A short description of assay [2]: ATG_TGFb_CIS: Attagene CIS-FACTORIAL HepG2 Assay for human Transforming Growth Factor (TGF) (AID 2282967). The settings on record: HepG2 Attagene CIS TGFb reporter, mRNA transcription; actives raise or lower the signal. In a few lines:
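HepG2 cells transiently transfected with cis-promoter-driven multiplexed reporter units; 24 h compound exposure. Reporter mRNA measured by RT-PCR, 6-FAM labeling, HpaI digestion and capillary electrophoresis; bidirectional fit versus DMSO baseline.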

A short description of assay [3]: ATG_VDRE_CIS: Attagene CIS-FACTORIAL HepG2 Assay for human Vitamin D Receptor Element (VDRE) (AID 2282968). As to conditions: HepG2 VDRE cis-reporter transcription, actives raise or lower the signal. In a few lines: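 HepG2 cells transiently transfected with cis-element reporter units, dosed 24 h; reporter mRNA measured by RT-PCR, 6-FAM labeling, HpaI digestion and capillary electrophoresis. Activity fitted bidirectionally against DMSO baseline.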

The target of assay [4] is Nuclear receptor subfamily 1 group I member 3 (Homo sapiens) (UniProt Q14994). Put plainly: ATG_CAR_TRANS: Attagene TRANS-FACTORIAL HepG2 Assay for human Constitutive Androstane Receptor (CAR) (AID 2282969; active means hit-call score of the fitted dose curve at least 0.9, where 1 is the maximum;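 further: activators raise reporter mRNA above DMSO so AC50 marks induction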). The settings on record: HepG2 Attagene TRANS-FACTORIAL CAR reporter. In outline: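 HepG2 cells transiently transfected with multiplexed GAL4-UAS reporter units expressing chimeric NR-Gal4 proteins; compound exposure 24 h. Reporter mRNA measured by RT-PCR, 6-FAM labelling, HpaI digestion and capillary electrophoresis; gain-of-signal fitted against DMSO baseline.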

In assay [5] the target is Estrogen receptor (Homo sapiens) (UniProt P03372). Kind of assay: ATG_ERa_TRANS: Attagene TRANS-FACTORIAL HepG2 Assay for human Estrogen Receptor alpha (ERa) (AID 2282970; active means hit-call score of the fitted dose curve at least 0.9, where 1 is the maximum). As to conditions: HepG2 Attagene TRANS ERa GAL4 reporter, mRNA. In a few lines:
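HepG2 cells transiently transfected with multiplexed GAL4-UAS reporter units; ERa activity read via exogenous chimeric NR-Gal4 protein. After 24 hour compound exposure, reporter mRNA measured by RT-PCR with 6-FAM labelling and capillary electrophoresis; gain-of-signal fitted relative to DMSO.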

Assay [6] has as its target X-box-binding protein 1 (Homo sapiens) (UniProt P17861). Put plainly: ATG_Xbp1_CIS: Attagene CIS-FACTORIAL HepG2 Assay for human X-box Binding Protein 1 (XBP1) (AID 2282972). The settings on record: HepG2 XBP1 cis-element reporter, Attagene multiplex; actives raise or lower the signal. In outline: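 HepG2 cells transiently transfected with cis-regulated multiple reporter transcription units; endogenous transcription factor activity measured 24 hours after chemical dosing. Reporter mRNA quantified by RT-PCR, 6-FAM primer extension, HpaI digestion and capillary electrophoresis; bidirectional fitting versus DMSO.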

Assay [7] can be described thus: ATG_M_19_TRANS: Attagene TRANS-FACTORIAL HepG2 Assay for M19 Transcription Factor (Internal Marker) (AID 2282974; active means hit-call score of the fitted dose curve at least 0.9, where 1 is the maximum). As to conditions: HepG2 Attagene TRANS-FACTORIAL M19 internal marker reporter. In outline: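 Transfected HepG2 (GAL4-UAS MRTUs), 24 h compound, TriZol RNA, DNase-treated RT, reporter PCR, FAM label, HpaI digest, CE fluorescence; gain vs DMSO.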
Assay [8] has as its target Glucocorticoid receptor (Homo sapiens) (UniProt P04150). Kind of assay: ATG_GR_TRANS: Attagene TRANS-FACTORIAL HepG2 Assay for human Glucocorticoid Receptor (GR) (AID 2282978; active means hit-call score of the fitted dose curve at least 0.9, where 1 is the maximum;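 further: activators score as hits since higher reporter transcript over DMSO is fitted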). As to conditions: HepG2 Attagene TRANS GR reporter, mRNA transcription. In outline:
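After 24 h incubation with test chemical, transfected HepG2 cells were lysed for RNA; reporter cDNA was amplified, FAM-labelled, HpaI-digested and sized on a capillary analyser. Signal gain relative to DMSO was scored.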

Assay [9] is described as follows: ATG_M_32_TRANS: Attagene TRANS-FACTORIAL HepG2 Assay for M32 Transcription Factor (Internal Marker) (AID 2282984; active means hit-call score of the fitted dose curve at least 0.9, where 1 is the maximum). The settings on record: HepG2 Attagene TRANS M32 internal marker reporter. In outline:
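HepG2 cells transiently transfected with multiple GAL4-UAS reporter transcription units, dosed for 24 hours; reporter mRNA quantified by RT-PCR, 6-FAM primer extension, HpaI digestion and capillary electrophoresis. Gain-of-signal fitted versus DMSO baseline; internal background-control marker.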

Assay [10] concerns the target Nuclear receptor subfamily 4 group A member 2 (Homo sapiens) (UniProt P43354). Kind of assay: ATG_NURR1_TRANS: Attagene TRANS-FACTORIAL HepG2 Assay for human Nuclear Receptor Related Protein 1 (NURR1) (AID 2282985; active means hit-call score of the fitted dose curve at least 0.9, where 1 is the maximum). The settings on record: HepG2 Attagene TRANS reporter, mRNA readout. In a few lines: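 HepG2 cells transiently transfected with GAL4-UAS reporter units and chimeric NR-Gal4 constructs; chemical exposure 24 h. Reporter mRNA quantified by RT-PCR, fluorescent labelling and capillary electrophoresis; gain of signal fitted relative to DMSO baseline.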

Assay [11] concerns the target Transcriptional activator Myb (Homo sapiens) (UniProt P10242). Kind of assay: ATG_Myb_CIS: Attagene CIS-FACTORIAL HepG2 Assay for human Myeloblastosis (Myb) Proto-Oncogene Transcription Factor (AID 2282986). The settings on record: HepG2 Attagene CIS-FACTORIAL Myb reporter transcription; actives raise or lower the signal. In outline: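 After 24 h of compound dosing, total RNA from transfected HepG2 cells is reverse-transcribed and the reporter sequences amplified, labeled and separated by capillary electrophoresis. Values come from bidirectional fitting against DMSO.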

Assay [12] concerns the target Nuclear respiratory factor 1 (Homo sapiens) (UniProt Q16656). Kind of assay: ATG_NRF1_CIS: Attagene CIS-FACTORIAL HepG2 Assay for human Nuclear Respiratory Factor 1 (NRF1) Orphan Gene (AID 2282987). The settings on record: HepG2 NRF1 cis-element reporter, Attagene multiplex; actives raise or lower the signal. In a few lines:
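Measured: fluorescent reporter-specific RT-PCR products from transfected HepG2 cells, separated by capillary electrophoresis. Exposure lasted 24 h. Analysis used bidirectional curve fitting with DMSO as negative control.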

Assay [13] in a line: ATG_NFI_CIS: Attagene CIS-FACTORIAL HepG2 Assay for human Nuclear Factor I (NFI) (AID 2282989). The settings on record: HepG2 cis-regulatory reporter, NFI response element transcription; actives raise or lower the signal. In a few lines: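 HepG2 cells transiently transfected with cis-element-driven multiplexed reporter transcription units, dosed for 24 h. Reporter mRNA quantified by RT-PCR, fluorescent labelling, HpaI digestion and capillary electrophoresis; bidirectional fit versus DMSO baseline.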

Assay [14] addresses Steroid hormone receptor ERR1 (Homo sapiens) (UniProt P11474). Kind of assay: ATG_ERRa_TRANS: Attagene TRANS-FACTORIAL HepG2 Assay for human Estrogen-Related Receptor alpha (ERRa) (AID 2282971; active means hit-call score of the fitted dose curve at least 0.9, where 1 is the maximum). The settings on record: HepG2 Attagene TRANS reporter, ERRa transactivation. In outline:
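HepG2 cells transiently transfected with multiplexed GAL4-UAS reporter units reading chimeric ERRa-Gal4 activity; 24 h compound exposure. Reporter mRNA measured by RT-PCR, 6-FAM labelling, HpaI digest and capillary electrophoresis; gain of signal fitted versus DMSO baseline.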

Assay [15] can be described thus: ATG_GAL4_TRANS: Attagene TRANS-FACTORIAL HepG2 Assay for GAL4 (Internal Marker) (AID 2282976; active means hit-call score of the fitted dose curve at least 0.9, where 1 is the maximum). As to conditions: HepG2 Attagene TRANS GAL4 internal marker reporter. In a few lines: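 HepG2 cells transiently transfected with multiplexed GAL4-UAS reporter constructs were dosed for 24 h. Reporter mRNA was measured by RT-PCR, 6-FAM primer extension, HpaI digestion and capillary electrophoresis, and gain of signal was fitted relative to DMSO.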

Assay [16] concerns the target Bile acid receptor (Homo sapiens) (UniProt Q96RI1). Kind of assay: ATG_FXR_TRANS: Attagene TRANS-FACTORIAL HepG2 Assay for Farnesoid X Receptor (FXR) (AID 2282979; active means hit-call score of the fitted dose curve at least 0.9, where 1 is the maximum;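 further: hits raise reporter mRNA above DMSO so AC50 marks FXR activation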). As to conditions: HepG2 Attagene TRANS FXR-GAL4 reporter transcription. In a few lines:
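HepG2 cells transiently transfected with reporter constructs in which a chimeric FXR-GAL4 protein drives a GAL4-UAS reporter; 24 h compound exposure. Reporter mRNA measured by RT-PCR, FAM labelling, HpaI digestion and capillary electrophoresis; gain-of-signal versus DMSO.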

The target in assay [17] is Oxysterols receptor LXR-alpha (Homo sapiens) (UniProt Q13133). Put plainly: ATG_LXRa_TRANS: Attagene TRANS-FACTORIAL HepG2 Assay for human Liver X Receptor alpha (LXRa) (AID 2282980; active means hit-call score of the fitted dose curve at least 0.9, where 1 is the maximum). The settings on record: HepG2 Attagene TRANS reporter, LXRa transactivation. In outline:
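HepG2 cells were transiently transfected with multiplexed reporter units driven by chimeric LXRa–GAL4 fusion proteins, then dosed for 24 h. Reporter mRNA was quantified by RT-PCR, fluorescent labelling and capillary electrophoresis; gain of signal fitted against DMSO baseline.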

Assay [18] concerns the target Hepatocyte nuclear factor 4-alpha (Homo sapiens) (UniProt P41235). Kind of assay: ATG_HNF4a_TRANS: Attagene TRANS-FACTORIAL HepG2 Assay for human Hepatocyte Nuclear Factor 4 alpha (HNF4a) (AID 2282982; active means hit-call score of the fitted dose curve at least 0.9, where 1 is the maximum). The settings on record: HepG2 HNF4a transactivation reporter, mRNA readout. In outline: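 HepG2 cells transiently transfected with multiplexed GAL4-UAS reporter units responsive to chimeric NR-GAL4 proteins; compound exposure 24 h. Reporter mRNA quantified by RT-PCR, 6-FAM labelling, HpaI digestion and capillary electrophoresis; gain of signal versus DMSO baseline.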

The nature of assay [19]: ATG_M_06_TRANS: Attagene TRANS-FACTORIAL HepG2 Assay for M06 Transcription Factor (Internal Marker) (AID 2282983; active means hit-call score of the fitted dose curve at least 0.9, where 1 is the maximum;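 further: reporter transcript level by RT-PCR then capillary electrophoresis fluorescence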). The settings on record: HepG2 Attagene TRANS M06 internal marker reporter. In outline:
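HepG2 cells transiently transfected with multiplexed GAL4-UAS reporter transcription units; after 24 h compound exposure, reporter mRNA measured by RT-PCR, FAM-labelled primer extension, HpaI digestion and capillary electrophoresis. Gain-of-signal fitted versus DMSO baseline; background control readout.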

Results filed as inconclusive are left out. Some compounds were tested as several samples or in several runs, with calls that do not always agree. The source made the active and inactive calls. How the source made its calls, unless noted: active means hit-call score of the fitted dose curve at least 0.9, where 1 is the maximum; inactive means score below 0.9.

Nuclear respiratory factor 1 (Homo sapiens), sequence (Q16656 whole entry, looked up): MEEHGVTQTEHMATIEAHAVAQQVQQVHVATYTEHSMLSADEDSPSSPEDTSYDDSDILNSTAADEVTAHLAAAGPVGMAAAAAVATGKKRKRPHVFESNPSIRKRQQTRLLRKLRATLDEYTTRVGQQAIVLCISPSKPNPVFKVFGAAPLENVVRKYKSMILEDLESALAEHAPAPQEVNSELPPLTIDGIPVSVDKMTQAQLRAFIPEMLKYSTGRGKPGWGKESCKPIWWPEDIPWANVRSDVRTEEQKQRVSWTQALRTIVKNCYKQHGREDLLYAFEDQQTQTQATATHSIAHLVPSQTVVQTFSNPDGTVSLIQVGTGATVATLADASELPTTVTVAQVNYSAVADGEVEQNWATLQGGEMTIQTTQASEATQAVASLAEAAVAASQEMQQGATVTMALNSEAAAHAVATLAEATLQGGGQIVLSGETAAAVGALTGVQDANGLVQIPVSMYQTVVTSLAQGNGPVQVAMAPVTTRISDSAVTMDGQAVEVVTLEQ
Nuclear receptor subfamily 1 group I member 3 (Homo sapiens), sequence (Q14994 whole entry, looked up, the tested form may be a part): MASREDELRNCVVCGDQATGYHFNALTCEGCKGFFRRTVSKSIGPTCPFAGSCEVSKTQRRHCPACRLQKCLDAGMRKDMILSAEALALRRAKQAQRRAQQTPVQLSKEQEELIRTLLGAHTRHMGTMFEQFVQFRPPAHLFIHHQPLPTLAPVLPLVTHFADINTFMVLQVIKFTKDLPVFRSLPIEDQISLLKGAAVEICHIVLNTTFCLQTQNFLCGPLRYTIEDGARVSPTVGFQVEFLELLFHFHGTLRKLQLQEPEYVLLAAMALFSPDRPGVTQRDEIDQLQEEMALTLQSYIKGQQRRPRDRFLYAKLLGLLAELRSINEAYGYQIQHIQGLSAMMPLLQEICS
Glucocorticoid receptor (Homo sapiens), sequence (P04150 whole entry, looked up): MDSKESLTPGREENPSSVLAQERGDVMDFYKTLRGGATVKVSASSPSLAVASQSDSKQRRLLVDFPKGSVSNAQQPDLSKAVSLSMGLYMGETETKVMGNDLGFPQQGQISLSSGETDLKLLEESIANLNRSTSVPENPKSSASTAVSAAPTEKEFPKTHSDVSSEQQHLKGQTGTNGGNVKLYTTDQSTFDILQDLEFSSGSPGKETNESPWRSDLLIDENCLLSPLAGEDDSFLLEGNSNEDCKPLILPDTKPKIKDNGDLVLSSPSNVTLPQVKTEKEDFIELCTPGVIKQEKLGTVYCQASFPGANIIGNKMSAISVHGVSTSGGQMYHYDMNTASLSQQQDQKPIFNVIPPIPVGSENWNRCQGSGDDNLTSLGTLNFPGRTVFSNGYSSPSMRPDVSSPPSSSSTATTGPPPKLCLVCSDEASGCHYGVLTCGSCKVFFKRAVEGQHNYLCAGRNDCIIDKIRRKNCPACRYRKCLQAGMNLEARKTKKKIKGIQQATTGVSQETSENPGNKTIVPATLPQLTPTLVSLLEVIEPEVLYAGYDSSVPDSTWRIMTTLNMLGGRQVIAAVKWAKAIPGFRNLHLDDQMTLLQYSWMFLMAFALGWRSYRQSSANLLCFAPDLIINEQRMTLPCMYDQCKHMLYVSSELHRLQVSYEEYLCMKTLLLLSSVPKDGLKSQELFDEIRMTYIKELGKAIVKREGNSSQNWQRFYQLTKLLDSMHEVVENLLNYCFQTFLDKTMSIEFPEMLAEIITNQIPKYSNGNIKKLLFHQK
Estrogen receptor (Homo sapiens), sequence (P03372 whole entry, looked up, the tested form may be a part): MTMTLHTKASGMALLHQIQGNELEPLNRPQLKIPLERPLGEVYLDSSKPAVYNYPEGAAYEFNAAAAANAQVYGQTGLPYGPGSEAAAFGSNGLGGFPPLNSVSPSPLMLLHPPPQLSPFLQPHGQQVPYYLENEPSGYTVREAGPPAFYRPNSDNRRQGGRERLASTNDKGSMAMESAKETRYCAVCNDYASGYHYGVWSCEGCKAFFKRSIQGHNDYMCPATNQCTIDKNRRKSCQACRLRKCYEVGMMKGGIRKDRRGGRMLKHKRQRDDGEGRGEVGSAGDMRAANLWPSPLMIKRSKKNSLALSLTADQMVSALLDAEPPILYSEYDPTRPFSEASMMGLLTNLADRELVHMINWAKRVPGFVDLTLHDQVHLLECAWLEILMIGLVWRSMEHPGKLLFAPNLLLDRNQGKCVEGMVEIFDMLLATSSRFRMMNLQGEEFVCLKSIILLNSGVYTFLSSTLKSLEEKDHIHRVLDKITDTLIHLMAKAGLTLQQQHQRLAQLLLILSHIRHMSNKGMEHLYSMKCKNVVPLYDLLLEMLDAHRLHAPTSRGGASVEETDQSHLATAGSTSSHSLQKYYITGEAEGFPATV
Bile acid receptor (Homo sapiens), sequence (Q96RI1 whole entry, looked up, the tested form may be a part): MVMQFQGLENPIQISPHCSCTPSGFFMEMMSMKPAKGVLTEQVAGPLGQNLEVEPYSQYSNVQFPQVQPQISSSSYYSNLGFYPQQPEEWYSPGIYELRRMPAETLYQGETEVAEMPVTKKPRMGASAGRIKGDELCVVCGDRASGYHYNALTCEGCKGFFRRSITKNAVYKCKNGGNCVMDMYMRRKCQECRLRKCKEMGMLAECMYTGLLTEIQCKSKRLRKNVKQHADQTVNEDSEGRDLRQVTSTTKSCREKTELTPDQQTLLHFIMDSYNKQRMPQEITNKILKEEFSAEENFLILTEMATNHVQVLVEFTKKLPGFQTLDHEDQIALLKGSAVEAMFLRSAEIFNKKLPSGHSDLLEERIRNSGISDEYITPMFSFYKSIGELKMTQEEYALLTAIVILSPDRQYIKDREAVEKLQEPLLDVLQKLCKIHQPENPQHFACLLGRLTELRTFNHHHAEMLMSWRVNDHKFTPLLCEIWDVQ
Hepatocyte nuclear factor 4-alpha (Homo sapiens), sequence (P41235 whole entry, looked up, the tested form may be a part): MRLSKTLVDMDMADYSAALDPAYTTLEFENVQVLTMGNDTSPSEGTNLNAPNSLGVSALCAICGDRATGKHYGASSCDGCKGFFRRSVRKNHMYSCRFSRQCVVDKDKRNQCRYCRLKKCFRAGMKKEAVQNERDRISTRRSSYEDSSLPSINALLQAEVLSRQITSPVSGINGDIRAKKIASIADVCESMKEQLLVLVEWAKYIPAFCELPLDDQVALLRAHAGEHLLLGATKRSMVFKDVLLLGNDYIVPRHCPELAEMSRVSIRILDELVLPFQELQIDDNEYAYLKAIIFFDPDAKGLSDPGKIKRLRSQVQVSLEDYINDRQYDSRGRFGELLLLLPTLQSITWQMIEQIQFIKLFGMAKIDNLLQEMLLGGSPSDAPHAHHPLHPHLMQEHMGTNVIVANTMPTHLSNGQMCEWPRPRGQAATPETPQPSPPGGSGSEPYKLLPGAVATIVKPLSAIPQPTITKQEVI
Oxysterols receptor LXR-alpha (Homo sapiens), sequence (Q13133 whole entry, looked up, the tested form may be a part): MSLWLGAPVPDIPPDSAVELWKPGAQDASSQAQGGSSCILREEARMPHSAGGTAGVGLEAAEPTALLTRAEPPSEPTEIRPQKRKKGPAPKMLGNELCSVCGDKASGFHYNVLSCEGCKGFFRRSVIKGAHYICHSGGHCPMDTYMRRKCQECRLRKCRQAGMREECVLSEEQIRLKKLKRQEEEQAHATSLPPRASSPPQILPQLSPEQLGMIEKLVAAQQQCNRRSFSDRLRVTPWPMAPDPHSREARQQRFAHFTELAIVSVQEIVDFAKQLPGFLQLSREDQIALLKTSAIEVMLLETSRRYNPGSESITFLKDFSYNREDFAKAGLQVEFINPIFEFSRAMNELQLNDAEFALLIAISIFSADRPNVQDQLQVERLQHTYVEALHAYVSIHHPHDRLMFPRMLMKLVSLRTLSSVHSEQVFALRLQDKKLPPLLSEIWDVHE
Transcriptional activator Myb (Homo sapiens), sequence (P10242 whole entry, looked up): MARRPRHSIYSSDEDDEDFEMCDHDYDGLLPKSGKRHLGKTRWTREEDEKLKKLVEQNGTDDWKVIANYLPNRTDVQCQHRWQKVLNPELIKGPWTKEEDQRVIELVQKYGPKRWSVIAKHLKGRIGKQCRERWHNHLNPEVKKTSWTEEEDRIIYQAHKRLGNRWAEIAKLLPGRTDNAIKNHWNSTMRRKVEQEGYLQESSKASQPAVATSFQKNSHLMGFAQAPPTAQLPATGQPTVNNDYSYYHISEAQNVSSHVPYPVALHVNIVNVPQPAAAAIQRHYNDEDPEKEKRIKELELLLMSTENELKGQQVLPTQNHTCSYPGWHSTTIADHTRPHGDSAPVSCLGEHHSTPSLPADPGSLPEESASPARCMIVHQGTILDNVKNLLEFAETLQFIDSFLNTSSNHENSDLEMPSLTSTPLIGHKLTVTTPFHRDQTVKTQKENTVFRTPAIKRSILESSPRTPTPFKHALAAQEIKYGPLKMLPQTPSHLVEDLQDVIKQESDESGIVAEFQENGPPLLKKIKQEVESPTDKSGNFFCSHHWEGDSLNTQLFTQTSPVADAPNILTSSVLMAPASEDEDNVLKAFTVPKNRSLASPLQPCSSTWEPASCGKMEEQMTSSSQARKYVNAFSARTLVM
Nuclear receptor subfamily 4 group A member 2 (Homo sapiens), sequence (P43354 whole entry, looked up, the tested form may be a part): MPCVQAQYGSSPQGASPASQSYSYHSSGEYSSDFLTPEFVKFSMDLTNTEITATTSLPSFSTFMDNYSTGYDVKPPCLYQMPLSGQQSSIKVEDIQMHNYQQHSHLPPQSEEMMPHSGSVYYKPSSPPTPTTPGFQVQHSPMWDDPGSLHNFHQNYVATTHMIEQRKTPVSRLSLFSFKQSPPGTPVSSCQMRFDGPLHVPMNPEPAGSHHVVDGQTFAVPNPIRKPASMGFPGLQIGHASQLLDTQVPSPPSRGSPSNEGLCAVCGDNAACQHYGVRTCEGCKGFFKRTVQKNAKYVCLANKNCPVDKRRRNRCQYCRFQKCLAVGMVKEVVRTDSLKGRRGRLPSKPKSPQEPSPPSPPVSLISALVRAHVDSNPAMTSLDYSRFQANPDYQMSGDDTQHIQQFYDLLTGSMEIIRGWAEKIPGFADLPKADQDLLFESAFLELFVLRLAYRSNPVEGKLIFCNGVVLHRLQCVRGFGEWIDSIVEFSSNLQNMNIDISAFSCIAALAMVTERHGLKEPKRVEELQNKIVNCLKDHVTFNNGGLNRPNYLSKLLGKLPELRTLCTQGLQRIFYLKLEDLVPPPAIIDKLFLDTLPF

For `O=C(O)c1cccc(C[C@@H]2COc3ccc(OCc4nc5cc(F)ccc5s4)cc3[C@@H]2O)c1`, the call in [1], in assay [2], in assay [3], in assay [4], in assay [5] and in [7] was inactive. The compound was classed as inactive in [8], in assay [9], in assay [10], in assay [11], in assay [12] and in [13]. Also, in [6], the AC50 is 160 µM (active).

In the case of `OCCC(F)(F)C(F)(F)C(F)(F)C(F)(F)F`, the result in assay [1], in assay [2], in assay [3], in [4], in [14] and in [6] was inactive. Also, the outcome in assay [7], in assay [15], in assay [8], in [16], in assay [17] and in [18] was inactive. Further, the compound was called inactive in assay [19], in assay [9], in assay [10], in assay [11], in [12] and in assay [13].

For the compound `OCc1ccccc1`, the outcome in [1], in [2], in assay [3], in assay [4], in assay [14] and in assay [6] was inactive. Also, the compound was classed as inactive in [7], in assay [15], in assay [8], in assay [18], in assay [19] and in [9]. Also, the compound was classed as inactive in assay [10], in assay [11], in assay [12] and in [13]. Also, the concentration at half-maximal activity (AC50) in [10] is 14.2 µM (active).

For the compound `O=C(Cl)C(F)(F)C(F)(F)C(F)(F)C(=O)Cl`, the result in [1], in [2], in assay [3], in [4], in assay [14] and in [6] was inactive. The call in assay [7], in assay [15], in assay [8], in assay [16], in [17] and in assay [18] was inactive. In addition, the outcome in assay [19], in assay [9], in [11], in assay [12] and in assay [13] was inactive.

On to `C=CCc1cc(S(=O)(=O)c2ccc(O)c(CC=C)c2)ccc1O`, for which the outcome in assay [1], in [2], in [6], in assay [7], in [15] and in assay [8] was inactive. Further, the result in [16], in assay [19], in [9], in assay [11] and in [13] was inactive. For the same compound, the AC50 in assay [3] is 9.12 µM (active); in assay [5], 2.06 µM (active); in assay [12] it was 33.4 µM (active).

In the case of `CCCc1ccccc1`, the call in assay [1], in assay [2], in [3], in assay [6], in assay [15] and in [8] was inactive. Also, the compound was called inactive in assay [18], in assay [19], in assay [10], in assay [11], in [12] and in [13].

Regarding `CCCCCCCCCC`, the outcome in [1], in [2], in assay [3], in [5], in [6] and in [7] was inactive. Further, the compound was classed as inactive in [16], in [18], in assay [10], in assay [11], in assay [12] and in assay [13].

As to `CNC(C)=O`, the outcome in assay [1], in assay [2], in [3], in assay [4], in [6] and in assay [19] was inactive. In addition, the outcome in assay [10], in assay [11], in assay [12] and in [13] was inactive.

Regarding `CCCCCCCCCCCCCCCCOS(=O)(=O)O`, the call in assay [1], in [3], in assay [14], in [6], in [7] and in [16] was inactive. Besides, the compound was called inactive in assay [9], in assay [10], in [11] and in assay [12]. Further, the results for the half-maximal activity concentration (AC50) in assay [2] and in [13] were 11.5 µM (active) and 24.6 µM (active), respectively.

The values above are taken from PubChem BioAssay (EPA / NIEHS).
